The values below come from PubChem BioAssay (Tox21).

Experiment [1] can be described thus: Nuclear factor erythroid 2-related factor 2/antioxidant responsive element (Nrf2/ARE) small molecule agonists: luciferase reporter gene qHTS assay in human keratinocytes (AID 1919969). Further: nearly all actives have a fitted effect of over 35% in size. On the technique in general: A reporter such as luciferase makes a cellular process visible.
In experiment [2] the target is Gonadotropin-releasing hormone receptor (Homo sapiens) (UniProt P30968). As to the kind of experiment: Human gonadotropin-releasing hormone receptor (GnRHR) small molecule agonists, calcium flux assay in GnRHR-HEK293 cells (AID 1920063). Further: nearly all actives have a fitted effect of over 35% in size. An outline of the steps: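 Compounds dissolved in DMSO are pin-transferred onto dye-loaded GnRHR-HEK293 cells, which were seeded 18 h before at 37 C/5% CO2. Calcium signal is read as fluorescence intensity at 1 s intervals for 3 min.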
A general note: Calcium flux is commonly read through the fluorescence of an indicator in the cells.

The target in experiment [3] is KiSS-1 receptor (Homo sapiens) (UniProt Q969F8). As to the kind of experiment: Human kisspeptin (KISS1R) small molecule agonists, calcium flux assay in KISS1R-HEK293 cells (AID 1920064; active means well fitted activation curve with a large enough effect in the repeat runs). An outline of the steps:
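Cell line: HEK293, stable human KISS1R. Dye loading 1 h at 37 C after 18 h culture. Read: kinetic fluorescence, 480/540 nm, 3 min at 1 s intervals.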

Experiment [4] can be described thus: G protein-coupled receptor (GPCR) small molecule agonists, calcium flux assay: HEK293 wild type cell line counter screen (AID 1920065). An outline of the steps:
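Tox21 10K compounds, 15 concentrations each in triplicate, pin-transferred in DMSO onto dye-loaded cells; kinetic read at 480/540 nm for 3 min, 1 s intervals.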

Experiment [5] in a line: p53 small molecule agonists, cell-based qHTS assay with human liver microsomes (AID 1963577). An outline of the steps: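 p53RE-bla cells, 4,000/well, compound added after 5 h, with human liver microsomes 0.5 mg/mL and NADPH 0.5 mg/mL final; 16 h at 37 C, then LiveBLAzer 2 h RT, fluorescence.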
A general note: Quantitative high-throughput screening tests each substance at several concentrations.

Experiment [6] is described as follows: p53 small molecule agonists, cell-based qHTS assay with rat liver microsomes (AID 1963578). An outline of the steps: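 p53RE-bla cells, 4,000/well, pre-incubated 5 h, then given compounds plus rat liver microsomes (0.5 mg/mL final) and NADPH (0.5 mg/mL final). Incubation 16 h at 37 C; beta-lactamase reporter read by LiveBLAzer fluorescence after 2 h at room temperature.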

A short description of experiment [7]: p53 small molecule agonists, cell-based qHTS assay: qHTS cell viability counter screen (AID 1963581). Further: nearly all actives have a fitted effect of over 45% in size. An outline of the steps:
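ATP content measured by luminescence in HCT-116 p53RE-bla cells treated 16 h at 37 C, same wells as the reporter screen.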

Experiment [8] in a line: p53 small molecule agonists, cell-based qHTS assay (AID 1963582; active means well fitted activation curve with a large enough effect in the signal ratio in the repeat runs, not every such curve was filed as active; the % refers to the signal ratio). An outline of the steps: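 16 h compound exposure (37 C) of p53 response element–bla cells, preceded by 5 h recovery at 37 C/5% CO2; read-out via LiveBLAzer B/G FRET substrate, 2 h RT, fluorescence intensity.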
The target in experiment [9] is 5-hydroxytryptamine receptor 2A (Homo sapiens) (UniProt P28223). In words: 5-hydroxytryptamine receptor 2A (HTR2A) small molecule antagonists, cell-based qHTS assay (AID 1963586). Further: nearly all actives have a fitted effect of over 45% in size. Further: potency means the concentration at half of the fitted maximal effect. An outline of the steps: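 CHO cells stably expressing human HTR2A were plated for 18 h at 37 C, then loaded with calcium dye for 1 h. Compounds were preincubated 5 min at room temperature before DOI (4 nM solution) was added. Kinetic fluorescence was read for 3 min.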

Experiment [10] has the same target. In words: 5-hydroxytryptamine receptor 2A (HTR2A) small molecule agonists, cell-based qHTS assay (AID 1963587). Further: nearly all actives have a fitted effect of over 30% in size. Further: potency means the concentration at half of the fitted maximal effect. An outline of the steps: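 HTR2A-CHO cells, plated 18 h at 37 C/5% CO2, dye-loaded 1 h at 37 C; compounds in DMSO added by pin tool (agonist mode). Intracellular calcium flux read as kinetic fluorescence on FDSS over 2 min at 1 s intervals.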
Experiment [11] addresses Muscarinic acetylcholine receptor M1 (Homo sapiens) (UniProt P11229). In words: Cholinergic receptor muscarinic 1 (CHRM1) small molecule antagonists, cell-based qHTS assay (AID 1963588). Further: nearly all actives have a fitted effect of over 40% in size. An outline of the steps:
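Compounds were tested at 15 concentrations in three independent runs. Dye-loaded CHRM1-CHO cells were exposed 5 min at room temperature before stimulation by acetylcholine added at 50nM. Intracellular calcium was read kinetically on FDSS for 3 min.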

For experiment [12] the target is unchanged. As to the kind of experiment: Cholinergic receptor muscarinic 1 (CHRM1) small molecule agonists, cell-based qHTS assay (AID 1963589). Further: nearly all actives have a fitted effect of over 35% in size. An outline of the steps: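 Homogeneous fluorescence calcium flux, agonist mode. Human M1-expressing CHO cells; compound dosed at 15 concentrations, three independent runs; signal sampled every 1 sec.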
The nature of experiment [13]: cAMP Responsive Elements (CRE) small molecule agonists, cell-based qHTS assay (AID 1963590). An outline of the steps: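 HEK 293T cells stably bearing CRE-bla were plated at 2,000 cells per well and rested 18 h. Compounds, positive controls or DMSO were added for 3 h at 37 C. LiveBLAzer B/G substrate was then loaded for 2 h at room temperature.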
Experiment [14] concerns the target Beta-2 adrenergic receptor (Homo sapiens) (UniProt P07550). As to the kind of experiment: Adrenergic beta2 receptor (ADRB2) small molecule antagonists, cell-based qHTS assay (AID 1963592). Further: nearly all actives have a fitted effect of over 50% in size. Further: potency means the concentration at half of the fitted maximal effect. An outline of the steps:
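Assay format: CHO-ADRB2 cells, 18-20hr seeding at 37C/5% CO2, then compound plus 1nM isoproterenol agonist mix for 0.5hr RT. Homogeneous time-resolved fluorescence cAMP detection after 1hr, expressed as 665/615 nm ratio.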

The target of experiment [15] is D(2) dopamine receptor (Homo sapiens) (UniProt P14416). As to the kind of experiment: Dopamine D2 receptor (DRD2) small molecule agonists, cell-based qHTS assay (AID 1963594). Further: nearly all actives have a fitted effect of over 35% in size. Further: potency means the concentration at half of the fitted maximal effect. An outline of the steps: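 HEK293 cells stably expressing DRD2 were cultured 24 h at 37 C, then given Ro20-1724 (0.1 mM final) and compounds for 10 min at room temperature. NKH477 (200nM) was then added for 30 min. cAMP was read by HTRF.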

For experiment [16] the target is unchanged. As to the kind of experiment: Dopamine D2 receptor (DRD2) small molecule antagonists, cell-based qHTS assay (AID 1963595; active means well fitted inhibition curve with a large enough effect in the signal ratio in the repeat runs, with a control signal flat; the % refers to the signal ratio). An outline of the steps:
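Antagonism was scored as restored cAMP in HEK293-DRD2 cells. These cells were stimulated with 200 nM NKH477 and 12 nM quinpirole for 30 min at room temperature, in the presence of 0.1 mM Ro20-1724.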

Experiment [17] in a line: p53 small molecule agonists, cell-based qHTS assay with rat liver microsomes: qHTS cell viability counter screen (AID 1963580). Further: nearly all actives have a fitted effect of over 45% in size. An outline of the steps: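 Counter screen for cytotoxicity under metabolic activation: rat liver microsomes and NADPH, 0.5 mg/mL final each, added with compounds to p53RE-bla HCT-116 cells; 16 h at 37 C, then ATP luminescence read.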
A short description of experiment [18]: p53 small molecule agonists, cell-based qHTS assay with human liver microsomes: qHTS cell viability counter screen (AID 1963579). Further: nearly all actives have a fitted effect of over 45% in size. An outline of the steps:
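p53RE-bla cells, 4,000/well, dosed 5 hours after plating, with human liver microsomes (0.5 mg/mL final) plus NADPH (0.5 mg/mL final), 16 hours at 37 C. Viability read as CellTiter-Glo luminescence after 30 min at room temperature.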

Experiment [19] deals with Beta-2 adrenergic receptor (Homo sapiens) (UniProt P07550). As to the kind of experiment: Adrenergic beta2 receptor (ADRB2) small molecule agonists, cell-based qHTS assay (AID 1963593).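 Further: CHO cells stably overexpressing human ADRB2.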 An outline of the steps:
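CHO cells stably over-expressing ADRB2 were plated overnight at 37C, then dosed with compounds plus a stimulation mix containing 100uM IBMX and 25uM Ro-20-1724 for 0.5hr at room temperature. cAMP was measured by HTRF competition, 1hr.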

The nature of experiment [20]: cAMP Responsive Elements (CRE) small molecule antagonists, cell-based qHTS assay (AID 1963591; active means well fitted inhibition curve with a large enough effect in the signal ratio in the repeat runs, not every such curve was filed as active; the % refers to the signal ratio). An outline of the steps: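 First, CRE-bla HEK293T cells settled 18 h at 37 C. Next, compound and 0.25 uM final NKH477 were applied for 3 h. Last, LiveBLAzer B/G substrate was loaded for 2 h at room temperature.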

Molecules are shown by their SMILES. Values without a mark were called inactive. Inconclusive results are not listed. Active and inactive are the calls of the source. Unless noted, the call rests on the fitted dose curve.

Sequence of 5-hydroxytryptamine receptor 2A (Homo sapiens) (P28223 whole entry, looked up): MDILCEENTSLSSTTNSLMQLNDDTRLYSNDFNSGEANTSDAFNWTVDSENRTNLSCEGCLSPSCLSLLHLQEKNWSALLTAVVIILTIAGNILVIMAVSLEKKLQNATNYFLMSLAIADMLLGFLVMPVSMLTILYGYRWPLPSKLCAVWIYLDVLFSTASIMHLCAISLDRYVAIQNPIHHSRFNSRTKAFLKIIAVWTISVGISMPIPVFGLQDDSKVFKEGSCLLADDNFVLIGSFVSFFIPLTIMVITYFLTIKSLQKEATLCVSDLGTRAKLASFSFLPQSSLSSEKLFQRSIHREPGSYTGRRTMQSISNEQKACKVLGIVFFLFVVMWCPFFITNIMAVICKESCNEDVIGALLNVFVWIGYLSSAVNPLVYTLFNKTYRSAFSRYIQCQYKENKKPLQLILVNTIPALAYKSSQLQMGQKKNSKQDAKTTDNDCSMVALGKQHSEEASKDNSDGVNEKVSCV
Sequence of KiSS-1 receptor (Homo sapiens) (Q969F8 whole entry, looked up): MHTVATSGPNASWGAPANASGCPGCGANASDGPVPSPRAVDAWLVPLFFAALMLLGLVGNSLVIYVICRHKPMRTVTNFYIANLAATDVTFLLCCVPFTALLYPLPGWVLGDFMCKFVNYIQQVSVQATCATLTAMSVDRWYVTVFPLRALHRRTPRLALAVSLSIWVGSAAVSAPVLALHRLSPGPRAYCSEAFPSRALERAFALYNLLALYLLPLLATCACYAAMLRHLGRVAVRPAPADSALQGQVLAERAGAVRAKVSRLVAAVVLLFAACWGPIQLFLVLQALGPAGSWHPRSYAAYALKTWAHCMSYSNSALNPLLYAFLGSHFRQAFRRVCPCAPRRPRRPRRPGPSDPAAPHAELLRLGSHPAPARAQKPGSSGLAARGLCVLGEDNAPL
Sequence of Beta-2 adrenergic receptor (Homo sapiens) (P07550 whole entry, looked up): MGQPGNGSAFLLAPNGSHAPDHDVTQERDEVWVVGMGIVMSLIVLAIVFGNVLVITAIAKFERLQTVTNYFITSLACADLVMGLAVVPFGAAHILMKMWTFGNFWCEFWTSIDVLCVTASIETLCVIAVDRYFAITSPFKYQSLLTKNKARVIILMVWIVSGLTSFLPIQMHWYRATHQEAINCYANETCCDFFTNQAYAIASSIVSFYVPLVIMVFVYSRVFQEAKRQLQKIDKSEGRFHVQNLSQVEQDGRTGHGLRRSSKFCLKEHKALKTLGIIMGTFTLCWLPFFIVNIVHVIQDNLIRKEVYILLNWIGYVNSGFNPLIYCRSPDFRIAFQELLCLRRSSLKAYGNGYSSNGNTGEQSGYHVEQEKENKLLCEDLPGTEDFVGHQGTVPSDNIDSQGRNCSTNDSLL
Sequence of Gonadotropin-releasing hormone receptor (Homo sapiens) (P30968 whole entry, looked up): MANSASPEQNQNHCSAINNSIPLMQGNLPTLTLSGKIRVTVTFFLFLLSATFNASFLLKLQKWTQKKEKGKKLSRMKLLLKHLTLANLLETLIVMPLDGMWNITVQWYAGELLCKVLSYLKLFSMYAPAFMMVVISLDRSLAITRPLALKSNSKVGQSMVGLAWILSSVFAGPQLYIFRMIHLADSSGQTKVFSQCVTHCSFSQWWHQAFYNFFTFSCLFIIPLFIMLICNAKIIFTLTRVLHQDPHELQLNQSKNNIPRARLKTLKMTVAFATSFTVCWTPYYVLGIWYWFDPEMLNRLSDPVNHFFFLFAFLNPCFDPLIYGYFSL
Sequence of D(2) dopamine receptor (Homo sapiens) (P14416 whole entry, looked up): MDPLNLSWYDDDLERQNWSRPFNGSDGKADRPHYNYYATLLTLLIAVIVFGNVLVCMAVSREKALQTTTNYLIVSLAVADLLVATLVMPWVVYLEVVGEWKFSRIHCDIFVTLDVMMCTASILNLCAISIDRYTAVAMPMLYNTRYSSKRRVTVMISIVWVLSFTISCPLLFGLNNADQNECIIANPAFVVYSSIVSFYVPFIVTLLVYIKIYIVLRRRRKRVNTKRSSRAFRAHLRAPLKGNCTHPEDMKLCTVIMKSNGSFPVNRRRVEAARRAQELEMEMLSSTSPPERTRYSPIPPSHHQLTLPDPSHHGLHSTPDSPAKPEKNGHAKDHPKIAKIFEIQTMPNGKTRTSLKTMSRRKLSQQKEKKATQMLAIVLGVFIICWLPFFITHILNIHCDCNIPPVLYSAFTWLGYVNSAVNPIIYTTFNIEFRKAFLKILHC
Sequence of Muscarinic acetylcholine receptor M1 (Homo sapiens) (P11229 whole entry, looked up): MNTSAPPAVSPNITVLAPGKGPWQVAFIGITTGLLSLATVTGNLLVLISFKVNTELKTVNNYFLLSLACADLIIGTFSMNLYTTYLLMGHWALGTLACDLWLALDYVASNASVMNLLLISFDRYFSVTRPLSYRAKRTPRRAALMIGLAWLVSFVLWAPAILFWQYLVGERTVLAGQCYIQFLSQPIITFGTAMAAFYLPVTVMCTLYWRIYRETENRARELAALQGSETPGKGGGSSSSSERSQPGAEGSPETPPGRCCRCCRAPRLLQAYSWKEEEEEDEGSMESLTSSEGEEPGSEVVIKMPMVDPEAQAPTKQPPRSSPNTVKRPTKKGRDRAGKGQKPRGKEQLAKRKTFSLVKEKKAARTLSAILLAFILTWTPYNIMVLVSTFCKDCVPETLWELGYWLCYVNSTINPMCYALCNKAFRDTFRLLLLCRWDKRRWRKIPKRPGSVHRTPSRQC

Consider `NC1CCN(c2cccc(Cl)n2)CC1`, for which the Potency result in experiment [1], in experiment [2], in experiment [5], in [6], in experiment [7] and in [8] was “inactive” in each case. For the same compound, the Potency result in experiment [11], in experiment [12], in experiment [13], in experiment [14], in experiment [15] and in [16] was “inactive” throughout. In addition, the outcome in experiment [3] and in [4] was inactive. The Potency in experiment [9] was 410 nM (active); in [10], 268 nM (active).

For `CC1(C)OC(=O)Nc2ccc(Br)cc21`, the Potency entry in experiment [1], in experiment [2], in [5], in [6], in experiment [17] and in experiment [7] was “inactive” throughout. Further, the Potency entry in [8], in [10], in [11], in [12], in experiment [13] and in [14] was “inactive” throughout. The Potency result in [15] and in experiment [16] was “inactive” each time. For the same compound, the result in experiment [3] and in experiment [4] was inactive.

Take `Cc1ccccc1C(=O)Nc1ccc(C(=O)N2CCCC(N(C)C)c3ccccc32)cc1` (centres undefined): the Potency entry in experiment [1], in experiment [2], in [5], in experiment [18], in experiment [17] and in experiment [9] was “inactive” throughout. For the same compound, the Potency entry in experiment [10], in [11], in [12], in experiment [14], in [19] and in [15] was “inactive” throughout. The Potency result in [16] is “inactive”. Moreover, the outcome in [3] and in experiment [4] was inactive.

Regarding `C=Cc1ccccc1C=C`, the Potency result in [1], in [2], in experiment [6], in experiment [18], in experiment [8] and in experiment [9] was “inactive” throughout. In addition, the Potency result in experiment [10], in experiment [11], in [12], in experiment [13], in [20] and in experiment [14] was “inactive” each time. In addition, the Potency result in experiment [15] and in [16] was “inactive” in each case. Besides, the result in experiment [3] and in experiment [4] was inactive.

Take `CC1(C)CCC(C)(C)c2cc(NC(=O)c3ccc(C(=O)O)cc3)ccc21`: the Potency entry in [1], in [2], in experiment [5], in experiment [6], in experiment [17] and in experiment [7] was “inactive” in each case. Further, the Potency entry in [8], in [9], in experiment [10], in experiment [12], in experiment [14] and in experiment [16] was “inactive” each time. In addition, the result in experiment [3] and in experiment [4] was inactive. Besides, the Potency in [15] is 1060 nM (active).

Consider `O=C(O)c1ccc[n+]([O-])c1`, for which the Potency result in experiment [1], in [2], in experiment [6], in experiment [18], in experiment [17] and in experiment [7] was “inactive” in each case. In addition, the Potency result in experiment [8], in [10], in experiment [11], in experiment [12], in experiment [20] and in [14] was “inactive” in each case. Also, the Potency entry in experiment [15] and in experiment [16] was “inactive” in each case. The outcome in [3] and in [4] was inactive.

As for `Cc1cc2c(OCC(CNC(C)(C)C)OC(=O)c3ccccc3)cccc2[nH]1` (centres undefined), the Potency entry in [1], in experiment [2], in experiment [5], in [6], in experiment [17] and in experiment [7] was “inactive” throughout. The Potency result in [8], in [13], in [20], in [15] and in [16] was “inactive” each time. In addition, the outcome in [3] and in experiment [4] was inactive. For the same compound, in experiment [14], the Potency was 168 nM (active).

`CC(C(=O)O)c1ccc(-c2ccccc2)c(F)c1` (centres undefined): the Potency entry in experiment [1], in experiment [2], in [6], in experiment [18], in experiment [17] and in experiment [7] was “inactive” each time. Besides, the Potency entry in experiment [14], in [15] and in experiment [16] was “inactive” throughout. Further, the outcome in [3] and in [4] was inactive.
